PABP polyA inh = blocks human PABP binding to poly(A) RNA. calls only at 35 µM. AID 2014. fluorescence polarization. 290,000 tested, 1% active;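 further: calls also rest on retests at 20 µM and on dose response follow-up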
A3G deaminase = inhibitors of human APOBEC3G DNA deaminase. recombinant A3G, ssDNA deamination FAM/TAMRA fluorescence. inhibition, % at 20 µM. 330,000 tested, 0.28% active. AID 493012;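 active means inhibition of at least 40% at 20 µM, with no more than 30% in the related APOBEC3A deaminase screen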
Target sequence (Q9HC16 whole entry, looked up): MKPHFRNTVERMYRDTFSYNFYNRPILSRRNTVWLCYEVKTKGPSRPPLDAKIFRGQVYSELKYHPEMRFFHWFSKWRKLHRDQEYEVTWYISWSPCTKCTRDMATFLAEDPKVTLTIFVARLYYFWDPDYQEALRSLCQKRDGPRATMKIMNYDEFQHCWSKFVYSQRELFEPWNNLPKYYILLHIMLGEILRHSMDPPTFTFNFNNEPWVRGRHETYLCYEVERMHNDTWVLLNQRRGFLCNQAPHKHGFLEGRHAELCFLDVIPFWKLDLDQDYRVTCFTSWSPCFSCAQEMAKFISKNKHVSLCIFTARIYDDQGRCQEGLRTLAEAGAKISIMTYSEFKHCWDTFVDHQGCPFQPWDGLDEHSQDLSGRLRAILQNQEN
eIF4H FP inh = inhibitors of RNA binding by human eIF4H. inhibition, % at 35 µM. 290,000 tested, 0.94% active. Q15056. eIF4H fluorescence polarization binding assay;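 further: calls also rest on retests at 20 µM and on dose response follow-up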
A3A deaminase = human APOBEC3A DNA deaminase inhibition; P31941; AID 493011; inhibition, % at 20 µM; 330,000 tested, 0.41% active; recombinant A3A, FAM/TAMRA ssDNA deamination fluorescence;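 active means at least 40% inhibition at 20 µM here, with at most 30% in a related deaminase screen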
MLLE-PAM2 inh = inhibitors of microRNA-mediated deadenylation, human PABP1 MLLE binding; P11940; GST-MLLE / FITC-PAM2 fluorescence polarization; inhibition, % at 20 µM; 360,000 tested, 0.36% active; in the data active means inhibition above about 35%, passing the limit was not always enough
PHOSPHO1 inh = blocks human PHOSPHO1 phosphatase activity; AID 1565; inhibition, % at 13.3 µM; 290,000 tested, 1.1% active; Q8TCT1; recombinant PHOSPHO1, absorbance phosphatase assay; in the data active means inhibition above about 60%
APOBEC3G confirm = APOBEC3G (human) deaminase inhibition, confirmed. inhibition, % at 20 µM. shares compounds with A3G deaminase. recombinant A3G ssDNA deaminase, UDG/FAM-TAMRA fluorescence. 890 tested, 72% active. AID 493152;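 active means inhibition reaching a set limit in any replicate at 20 µM, the limit being 80% of the first screen's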
UDG ctr A3G = inhibits E. coli UDG, flagging false APOBEC3G inhibitors; shares compounds with A3G deaminase; UDG counterscreen, FAM/TAMRA oligo fluorescence; inhibition, % at 20 µM; 710 tested, under 10 active; AID 504715;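 active means compounds giving 40% or more inhibition at 20 µM in any one of the three replicates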;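 further: inhibitors lower the FAM signal released by uracil excision and alkaline cleavage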
Target sequence (P12295 whole entry, looked up): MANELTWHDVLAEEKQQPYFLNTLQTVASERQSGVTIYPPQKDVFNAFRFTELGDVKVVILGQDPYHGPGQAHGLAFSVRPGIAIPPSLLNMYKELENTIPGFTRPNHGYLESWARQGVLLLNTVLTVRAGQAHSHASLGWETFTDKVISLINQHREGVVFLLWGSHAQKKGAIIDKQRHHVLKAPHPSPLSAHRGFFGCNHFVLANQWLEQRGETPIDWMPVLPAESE
Each line names hits and unclear results; the compound was inactive in the other large screens (follow-up assays come after a bar, where shown). Only some compounds are listed: those with a hit (about 2.6% of all), similar ones and a draw of the others. Unless noted, how the calls were made is not given here.

CCN(CC)S(=O)(=O)c1cccc(C(=O)Oc2cccc(NC(=O)c3cccs3)c2)c1	none
Cc1ccccc1-n1c(SCC(=O)NCc2cccs2)nc2ccccc2c1=O	none
CCOC(=O)c1c(NC(=O)c2ccccc2Cl)sc2c1CCc1ccccc1-2	A3G deaminase 57 | APOBEC3G confirm 75 | UDG ctr A3G inactive
CCC(=O)N1CCc2cc(Br)c(S(=O)(=O)CCC(=O)NCCc3ccccc3)cc21	none (no result: PABP polyA inh, A3G deaminase, eIF4H FP inh, A3A deaminase, PHOSPHO1 inh)
Cc1c(O)cc2c(c1O)C(=O)CC(c1ccc(O)cc1)O2 (stereo not given)	PABP polyA inh active, A3G deaminase 56, eIF4H FP inh 95 | APOBEC3G confirm 69
Cc1nc(NC(=O)C2CC2)sc1C(=O)Nc1ccccc1	none
Cc1ccc(N=C2SC(C(=O)O)CC(=O)N2C)cc1C (stereo not given)	none
O=C(Cc1ncon1)Nc1ccc(F)c(F)c1F	A3G deaminase 66 | APOBEC3G confirm inactive
Cc1cccn2c(=O)c3cc(C(=O)NCc4ccco4)c(=N)n(CCOCCO)c3nc12	A3G deaminase 58, MLLE-PAM2 inh 58 (no result: PABP polyA inh, eIF4H FP inh, PHOSPHO1 inh) | APOBEC3G confirm inactive
O=c1cc(CN2CCN(c3ccc(O)cc3)CC2)nc2scc(-c3ccccc3)n12	A3G deaminase 73 | APOBEC3G confirm inactive
O=C(NCc1cccnc1)C1CCN(S(=O)(=O)c2cc([N+](=O)[O-])ccc2Cl)CC1	none (no result: PABP polyA inh, eIF4H FP inh, PHOSPHO1 inh)
CS(=O)(=O)c1ccc(N)c(SSc2cc(S(C)(=O)=O)ccc2N)c1	A3G deaminase 87 (no result: PABP polyA inh, eIF4H FP inh, PHOSPHO1 inh) | APOBEC3G confirm 95
O=[N+]([O-])c1ccc(C=Nc2ccccc2)cc1	none (no result: PABP polyA inh, A3G deaminase, eIF4H FP inh, A3A deaminase, PHOSPHO1 inh)
Cc1ccc2c(c1)N(CC(=O)N1CCCC1)C(=O)C(C)O2 (stereo not given)	none
COc1ccnc(N2CCN(c3cccc(C(F)(F)F)c3)CC2)c1C#N	A3G deaminase 47 | APOBEC3G confirm inactive
Cc1ccc(C2C=C(c3ccccc3OC(F)F)Nc3ncnn32)cc1 (stereo not given)	none
COc1cccc(C(=O)N2CCN(c3ccccn3)CC2)c1	none
Cc1nnsc1C(=O)NNc1ccc(C(C)(C)C)cc1	A3G deaminase 53 | APOBEC3G confirm inactive | UDG ctr A3G inactive
Cc1nc(N2CCc3ccccc3C2)[nH]c(=O)c1Cc1ccccc1	none
CCc1nc2ccc(C(=O)N3CCN(S(=O)(=O)CC)CC3)cn2c1N(CC)C(=O)NCCc1ccccc1	none (no result: PABP polyA inh, A3G deaminase, eIF4H FP inh, A3A deaminase, PHOSPHO1 inh)
CCOC(=O)N1CCN(c2ccnc3cc(Cl)ccc23)CC1	A3G deaminase 58 | APOBEC3G confirm inactive | UDG ctr A3G inactive
COCCCn1c(=NC(=O)c2ccccc2)c(C#N)cc2c(=O)n3cccc(C)c3nc21	PABP polyA inh inconclusive, A3G deaminase 46, eIF4H FP inh inconclusive | APOBEC3G confirm inactive | UDG ctr A3G inactive
CCOC(=O)c1c2c3c(cccc3n(C)c1=O)C(=O)c1ccccc1-2	A3G deaminase 55, MLLE-PAM2 inh 62 | APOBEC3G confirm inactive | UDG ctr A3G inactive
CN(C)CCN(Cc1ccc(Cl)cc1)c1ccccn1	none
COc1cc(S(=O)(=O)Nc2cccc(C)c2)ccc1N=Cc1c(C)[nH]n(-c2ccccc2)c1=O	A3G deaminase 55 (no result: MLLE-PAM2 inh) | APOBEC3G confirm inactive
COc1ccc2c(c1)c(=O)oc1c(C)c(OCc3ccc(C(=O)O)cc3)ccc12	none (no result: A3G deaminase, A3A deaminase)
Cc1cccc(OCCn2c(=S)[nH]c3ccccc32)c1	A3G deaminase 62 | APOBEC3G confirm 46 | UDG ctr A3G inactive
Cc1ccc(NC(=O)CCCN2C(=O)/C(=C/C=C/c3ccccc3)SC2=S)cc1	none
Clc1cccc(CN2CCSCC2)c1	none
CCOC(=O)c1c2c3c(cccc3[nH]c1=O)C(=O)c1ccccc1-2	A3G deaminase 53 | APOBEC3G confirm inactive | UDG ctr A3G inactive
Cc1ccccc1N=Cc1cccc(O)c1O	A3G deaminase 70, eIF4H FP inh inconclusive | APOBEC3G confirm 51
Cc1cccc(NC(=O)CNC(=O)CN2CCN(C)CC2)c1C	none (no result: PABP polyA inh, eIF4H FP inh, PHOSPHO1 inh)
COc1ccccc1NC(=O)Nc1nc(CC(=O)NCc2ccc(F)cc2)cs1	none (no result: PABP polyA inh, eIF4H FP inh, PHOSPHO1 inh)
Fc1ccc(-c2nc3ccc(Cl)cn3c2Cc2cccc(F)c2)cc1	none (no result: PABP polyA inh, A3G deaminase, eIF4H FP inh, A3A deaminase, PHOSPHO1 inh)
CCSS(=O)(=O)c1cccc2cccnc12	A3G deaminase 68 | APOBEC3G confirm 66 | UDG ctr A3G inactive
CC(C)[C@H]1COCCS(=O)(=O)N1Cc1ccccc1-c1ccccc1	none (no result: PABP polyA inh, eIF4H FP inh, PHOSPHO1 inh)
Cc1ccc(NC(=O)CSc2nc3[nH]ncc3c(=O)[nH]2)cc1	A3G deaminase 52 | APOBEC3G confirm inactive
COc1cc(C(=O)N2C(=O)CCC2=O)cc(OC)c1OC	A3G deaminase 57 | APOBEC3G confirm inactive | UDG ctr A3G inactive
c1ccc(-c2nc(CSc3nnnn3-c3ccccc3)cs2)cc1	none
CCN(CC)S(=O)(=O)c1cc(NC(=O)Cn2ncc(Cl)c(Cl)c2=O)ccc1C	PABP polyA inh active, A3G deaminase 55 | APOBEC3G confirm inactive
CCOC(=O)c1sc(=S)n(C)c1NC(=O)c1cccc(Br)c1	A3G deaminase 47 | APOBEC3G confirm inactive | UDG ctr A3G inactive
C(=C\c1ccccc1)/CN1CCN(C(c2ccccc2)c2nnnn2C2CCCCC2)CC1 (stereo not given)	none (no result: PABP polyA inh, A3G deaminase, eIF4H FP inh, A3A deaminase, PHOSPHO1 inh)
COc1ccc(-c2nnc(SCC(=O)Nc3ccc(C)cc3)n2C)cc1	none
COc1ccc(O)c(C(=O)C2c3ccccc3C(=O)N2c2ccc(C)cc2)c1 (stereo not given)	A3G deaminase 75 | APOBEC3G confirm 88 | UDG ctr A3G inactive
CC(=O)Nc1cccc(-c2nc3ccccc3s2)c1	none
COc1ccc(S(=O)(=O)N2CCOCC2)cc1NC(=O)CSc1nc(C)c(C)c(C)n1	none (no result: PABP polyA inh, eIF4H FP inh, PHOSPHO1 inh)
Cc1ccc(N=Cc2cccc(O)c2O)c(C)c1	PABP polyA inh active, A3G deaminase 75, eIF4H FP inh 99 | APOBEC3G confirm 31
COc1ccc(N(C)C(=O)c2ccc(NC(=O)CCS(=O)(=O)c3cccs3)cc2)cc1	none
Cc1cc(-c2ccco2)c(C#N)c2nc3ccccc3n12	PABP polyA inh active, A3G deaminase 53, eIF4H FP inh 88 | APOBEC3G confirm 47
CCOC(=O)c1c(NC(=O)c2ccccc2)sc2c1CCc1ccccc1-2	A3G deaminase 58, MLLE-PAM2 inh 43 | APOBEC3G confirm 16 | UDG ctr A3G inactive
CCn1cc(C(=O)NCC(OC)OC)c(=O)c2cc(S(=O)(=O)N3CCC(C)CC3)ccc21	A3G deaminase 59 | APOBEC3G confirm inactive | UDG ctr A3G inactive
O=C1/C(=C\c2cccc(O)c2O)SC(=S)N1Cc1ccccc1	A3G deaminase 62 | APOBEC3G confirm 59 | UDG ctr A3G inactive
N#Cc1c(-c2ccncc2)c2c([nH]c1=S)CCCC2	A3G deaminase 46, PHOSPHO1 inh 77 | APOBEC3G confirm 85 | UDG ctr A3G inactive
CC(C)(C)S(=O)(=O)Cc1nc(-c2ccc(Cl)c(Cl)c2)cs1	A3G deaminase 67 | APOBEC3G confirm inactive

From PubChem BioAssay
